The values below come from PubChem BioAssay (EPA / NIEHS).

For orientation: AC50 means the concentration at which the activity in the assay is half-maximal.

“And” between values parts separate entries of the source, which are not always exact repeats. Equal values may be shown once. Results filed as inconclusive are left out. More than one record can exist for a structure, and the calls need not agree. The source made the active and inactive calls. Rule for the calls: active = hit-call score of the fitted dose curve at least 0.9, where 1 is the maximum; inconclusive = response in the unintended direction; inactive = score below 0.9.

Sequence of Glucocorticoid receptor (Homo sapiens) (P04150 whole entry, looked up): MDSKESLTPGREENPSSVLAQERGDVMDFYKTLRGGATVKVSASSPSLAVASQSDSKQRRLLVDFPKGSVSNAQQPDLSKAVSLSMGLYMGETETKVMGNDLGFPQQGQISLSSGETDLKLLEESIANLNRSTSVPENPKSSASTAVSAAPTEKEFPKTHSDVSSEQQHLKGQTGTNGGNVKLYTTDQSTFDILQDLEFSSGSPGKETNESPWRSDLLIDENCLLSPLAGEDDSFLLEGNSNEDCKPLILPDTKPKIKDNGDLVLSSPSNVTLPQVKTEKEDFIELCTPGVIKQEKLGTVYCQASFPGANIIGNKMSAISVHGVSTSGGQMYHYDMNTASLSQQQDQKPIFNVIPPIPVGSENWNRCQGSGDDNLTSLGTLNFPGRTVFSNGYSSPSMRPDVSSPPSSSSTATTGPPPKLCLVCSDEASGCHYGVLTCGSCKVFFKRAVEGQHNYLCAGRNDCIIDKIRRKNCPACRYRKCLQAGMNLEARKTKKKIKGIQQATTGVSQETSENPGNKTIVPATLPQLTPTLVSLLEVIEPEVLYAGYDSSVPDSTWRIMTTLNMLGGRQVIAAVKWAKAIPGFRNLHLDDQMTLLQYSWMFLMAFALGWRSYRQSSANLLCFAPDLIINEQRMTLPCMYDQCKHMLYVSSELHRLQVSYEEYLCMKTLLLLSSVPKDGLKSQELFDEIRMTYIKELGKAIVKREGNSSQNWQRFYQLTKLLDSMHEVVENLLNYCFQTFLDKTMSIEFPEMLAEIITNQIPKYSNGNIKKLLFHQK

The assay addresses Glucocorticoid receptor (Homo sapiens) (UniProt P04150). As to the kind of experiment: ATG_GR_TRANS: Attagene TRANS-FACTORIAL HepG2 Assay for human Glucocorticoid Receptor (GR) (AID 2282978).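 Note: activators score as hits since higher reporter transcript over DMSO is fitted.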 Particulars: HepG2 Attagene TRANS GR reporter, mRNA transcription. As for the experimental part:
ATG_TRANS is a cell-based, multiplexed-readout assay that uses HepG2, a human liver cell line, with measurements taken at 24 hours after chemical dosing in a 24-well plate.ATG_GR_TRANS is one of 30 assay component(s) measured or calculated from the ATG_TRANS assay. It is designed to make measurements of mRNA induction, a form of inducible reporter, as detected with fluorescence intensity signals by Reverse transcription polymerase chain reaction (RT-PCR) and Capillary electrophoresis technology.Data from the assay component ATG_GR_TRANS was analyzed into 1 assay endpoint. This assay endpoint, ATG_GR_TRANS, was analyzed in the positive analysis fitting direction relative to DMSO as the negative control and baseline of activity. Using a type of inducible reporter, measures of mRNA for gain-of-signal activity can be used to understand the reporter gene at the transcription factor-level as they relate to the gene NR3C1. Furthermore, this assay endpoint can be referred to as a primary readout, because this assay has produced multiple assay endpoints where this one serves a reporter gene function. To generalize the intended target to other relatable targets, this assay endpoint is annotated to the nuclear receptor intended target family, where the subfamily is steroidal.
Human liver HepG2 cells are transiently transfected with multiple reporter transcription units (MRTUs) in 6-well plates using FuGene 6 reagent (Roche; 3 ml FuGene/1 mg DNA). The MRTU constructs are regulated by a cis-regulating element (promoter). […] A major difference between the CIS and TRANS system is that in CIS activities of endogenous TFs are measured, whereas the TRANS assay evaluates changes in activities of exogenous, chimeric NR-Gal4 proteins. […] At the end of 24 hour incubation, total RNA was isolated using TriZol reagent (Invitrogen). The isolated RNA is then reverse-transcribed using oligo(dT) primer and Mo-MLV reverse transcriptase (Invitrogen) with DNAse I (Ambion) treatment for 30 min. The one-tenth of the produced cDNA was amplified by PCR using Taq DNA polymerase (Invitrogen) and two reporter sequence-specific primers. The PCR products were fluorescently labeled by primer extension with 6-arboxyfluorescein (6-FAM) 5'-labeled reporter sequence-specific primer (2 min at 95 C, 20 s at 68 C and 10 min at 72 C) and these products were digested with 5U of HpaI (New England Biolabs) for 2h at 37 C. The fragments were purified using Qiaquick PCR columns (Qiagen), analyzed on an ABI 3130xL genetic analyzer (Applied Biosystems) with peak positions identified by using a set of X-rhodamine (ROX)-labeled MapMarker1000 molecular weight standards (BioVentures). The raw capillary electrophoresis data was processed using Attagraph software (Attagene).
Regarding `O=C1O[C@H]([C@H](O)CO)C(O)=C1O`, the compound was classed as inactive.
As to `CC(=O)OCC(COC(C)=O)OC(C)=O`, the outcome was inactive.
Still for that read-out and setting: then `CC(C)(O)c1ccc(CNC(=O)c2cccnc2Oc2ccc(F)cc2)cc1`, with “inactive”.
As for `CC(=O)[C@@]1(O)CC[C@H]2[C@@H]3CCC4=CC(=O)CC[C@]4(C)[C@H]3CC[C@@]21C`, the AC50 was 6.26 µM (active) and 14.8 µM (active) and 1.58 µM (active); the call was inactive.
`CCCCOC(=O)CCCCC(=O)OCCCC`: the AC50 is 155 µM (active).
As to `C#CC(O)C(CC)CCCC` (stereo not given), the result was inactive.
On the same count and under the same terms, then `CC(COCC(C)OC(=O)c1ccccc1)OC(=O)c1ccccc1` (stereo not given), with “inactive”.
As to `CCCCC(CC)CO` (stereo not given), the compound was classed as inactive.
The same measure, in the same setting: then `CCOCCOCCO`, with “inactive”; and `CCc1nc(N)nc(N)c1-c1ccc(Cl)cc1`, with “inactive”.
On the same count and under the same terms, then `S=c1[nH]c2ccccc2s1`, with “inactive”.
Same read-out and setting: then `OCC(CO)n1cnc(-c2ccc(F)cc2)c1-c1ccnc(Oc2ccccc2)n1`, with “inactive”.
Regarding `CS(=O)(=O)c1ccc([C@@H](C[C@H]2CCC(=O)C2)C(=O)Nc2cnccn2)cc1Cl`, the compound was classed as inactive.
On the same count and under the same terms, the value for `COC(=O)CCCC(=O)OC` was “inactive”; that for `O=C(Oc1ccccc1)c1cccc(C(=O)Oc2ccccc2)c1` was “inactive”; that for `O=C1NC(=O)C(c2ccccc2)(c2ccccc2)N1` was “inactive”.
On the same count and under the same terms, then `O=C1CCCCC1`, with “inactive”; and `Cc1cc(Cc2ccc(N)c(C)c2)ccc1N`, with “inactive”; and `CCc1cc(C2=C(C(=O)O)N(c3ccccc3C(F)(F)F)S(=O)(=O)c3ccccc32)cc2c1OCO2`, with “inactive”.
Still for that read-out and setting: the value for `CC(N)=O` was “inactive”; that for `Nc1nc(Cl)nc2c1ncn2[C@H]1C[C@H](O)[C@@H](CO)O1` was “inactive”; that for `CCN(CC)CCOc1ccc(C(=C(Cl)c2ccccc2)c2ccccc2)cc1` was “inactive”.
Consider `CC(=O)S[C@H](C(=O)N[C@H]1Cc2ccccc2[C@H]2CCC[C@@H](C(=O)O)N2C1=O)C(C)C`, for which the result was inactive.
Turning to `O=C(O)CN(CC(=O)O)CC(=O)O`, the compound was called inactive.
On the same count and under the same terms, then `CN(C)C(=O)NC1(c2ccccc2)CCN(CC[C@@]2(c3ccc(F)c(F)c3)CN(C(=O)c3ccccc3)CCO2)CC1`, with “inactive”.
Still for that read-out and setting: then `CC(C)OC(=O)C(C)(C)Oc1ccc(C(=O)c2ccc(Cl)cc2)cc1`, with “inactive”; and `Cn1cnc2c1c(=O)[nH]c(=O)n2C`, with “inactive”.
The same measure, in the same setting: the value for `COC(=O)[C@H]1[C@H]2C[C@@H]3c4[nH]c5cc(OC)ccc5c4CCN3C[C@H]2C[C@@H](OC(=O)c2cc(OC)c(OC)c(OC)c2)[C@@H]1OC` was “inactive”.
`CCCCCCC(CCCCCCCCCCC(=O)OCC(COC(C)=O)OC(C)=O)OC(C)=O` (stereo not given): the call was inactive.
Same read-out and setting: the value for `NCCOCCOCCN` was “inactive”; that for `CCCCCCC(C=O)=Cc1ccccc1` was “inactive”.
Still for that read-out and setting: then `Cc1ccc(-c2cc(C(F)(F)F)nn2-c2ccc(S(N)(=O)=O)cc2)cc1`, with “inactive”; and `C=CCc1ccc(OC)c(OC)c1`, with “inactive”.
Still for that read-out and setting: the value for `CCCCCCCCCCCCCCCCO` was “inactive”; that for `O=C1c2c(O)cccc2Cc2cccc(O)c21` was “inactive”.
Regarding `CCCCCCCCCCCCCCOS(=O)(=O)O`, the call was inactive.
On the same count and under the same terms, then `CC1(C)C(=O)NC(=O)N1CO`, with “inactive”; and `CCCCc1nc2cccnc2n1Cc1ccc(-c2ccccc2-c2nnn[nH]2)cc1`, with “inactive”; and `NC(=Nc1ccccc1)Nc1ccccc1`, with “inactive”.
